Many of the other results were omitted from the sample, so hits are more common in it than they were.
LASV entry inh: Lassa virus entry inhibition; Lassa virus pseudotype entry inhibition, cell reporter; Potency, µM (series often up to 37.9 µM), for the others: top-dose activity change, negative = inhibition, most hits filed as inhibitors; 300,000 compounds, 1.2% hits; calls by dose curve; tested in HEK293 cells; also: potency is read from the fitted curve at half-maximal effect; % is scaled to controls: 0 for no effect and ±100 for the full control effect; nearly all actives have a fitted effect of over 50% in size
AMA1-RON2 inh: AMA1-RON2 (P. falciparum) interaction inhibition. Potency, µM (titrated, usually from 58.2 µM), without a hit: at the highest dose activity change, negative = inhibition, most hits filed as inhibitors. 360,000 compounds, 0.2% hits. AID 720542. AlphaScreen AMA1-biotinylated RON2 peptide binding; active = well fitted inhibition curve with a large enough effect; inconclusive = small, poorly fitted or top-dose-only effect; inactive = no such curve, though single readings can be large or run the other way;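 also: potency is read from the fitted curve at half-maximal effect; 0% = vehicle wells and -100% = peptide control; nearly all actives have a fitted effect of over 45% in size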
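AMA1 (3D7) with his tag at 25 nM final met compounds first, then biotinylated RON2 peptide at 25 nM; detection used donor plus acceptor beads, 10 µg/mL apiece, read by AlphaScreen after 30 min at room temperature.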
Shiga inhibitor: Shiga toxin inhibition; Vero cells, Shiga toxin protein synthesis inhibition reporter; inhibition, % at 38.7 µM; 290,000 compounds, 9.2% hits; AID 2315; in the data active = inhibition mostly above about 28%, no sharp cut-off; inactive = mostly below about 43%; also: 0% is about no effect
MARV entry inh: Marburg virus entry inhibition | 300,000 compounds, 1.8% hits | AID 540276 | Potency, µM (top dose mostly 37.8 µM), for the others: at the highest dose activity change, negative = inhibition, actives largely listed as inhibitors | Marburg virus pseudotyped entry inhibition, cell reporter; calls by dose curve; tested in HEK293 cells; also: potency is read from the fitted curve at half-maximal effect; % is scaled to controls: 0 for no effect and ±100 for the full control effect
CHX counter: counter-screen for Shiga toxin inhibitors: cycloheximide protein synthesis inhibition. cell reporter, cycloheximide protein synthesis inhibition counterscreen. max response, %. 300,000 compounds, 12% hits; in the data active = max response mostly above about 13%, no sharp cut-off; inactive = mostly below about 14%; also: read at 38.3 µM for the half of the compounds with a filed dose; 0% is about no effect
Numbers without * were called inactive; [ ] = another dose, or the depositor's remark.

Results for CCc1nc(SCCO)c2oc3ccccc3c2n1 ?
LASV entry inh: 16%; AMA1-RON2 inh: -2%; Shiga inhibitor: 16; MARV entry inh: 14%; CHX counter: 2

How did Fc1ccc(CNc2cc(-c3ccccc3)nc3nncn23)cc1 do in these assays?
LASV entry inh: 3%[46.1 µM]; MARV entry inh: inconclusive

How did O=C1/C(=C/c2ccc(O)cc2)SC(=S)N1CC1CCCO1 (stereo not given) do in these assays?
LASV entry inh: 8%[46.1 µM]; AMA1-RON2 inh: -13%; Shiga inhibitor: 40*; MARV entry inh: 11%[46.1 µM]; CHX counter: 36*

How did CCOC(=O)c1cc(-c2ccc(F)cc2)n(CCC(=O)Nc2nc3ccc(OC)cc3s2)c1C do in these assays?
LASV entry inh: -10%[46.1 µM]

What do the screens show for `Cc1cc2ncn(C(=O)N3CCCCCC3)c2cc1C`?
LASV entry inh: 19%; AMA1-RON2 inh: 10%; Shiga inhibitor: active; MARV entry inh: 2%; CHX counter: 19*

Results for CCc1nc(SCC(=O)Nc2ccc(Br)cn2)n[nH]1 ?
Shiga inhibitor: -34; CHX counter: 2

What do the screens show for `CCCCc1nc2cc(C(=O)NC(C)c3cnn(C)c3)ccc2o1` (stereo not given)?
AMA1-RON2 inh: 0%; Shiga inhibitor: 66*; CHX counter: 34*

What do the screens show for `CC1CCc2c(sc(NC(=O)c3nc4ncccn4n3)c2C#N)C1` (stereo not given)?
AMA1-RON2 inh: -11%; Shiga inhibitor: -7; CHX counter: -1

What do the screens show for `Cc1ccc(O)c(N=Cc2sc3ccccc3c2Cl)c1`?
LASV entry inh: 17%; AMA1-RON2 inh: -13%; Shiga inhibitor: 73*; MARV entry inh: 8%; CHX counter: 45*

How did CC(=O)Nc1ccc(S(=O)(=O)NN=CCCc2ccccc2)cc1 do in these assays?
LASV entry inh: inconclusive; AMA1-RON2 inh: -6%; MARV entry inh: -4%[46.1 µM]

What do the screens show for `CCOc1ccc(-c2nc(CSCC(=O)NC3CC3)c(C)o2)cc1`?
AMA1-RON2 inh: -5%; Shiga inhibitor: 2; CHX counter: 22*

What do the screens show for `COc1ccc(Cn2c(C(=O)O)c(CNCC(C)c3ccccc3)c3ccc(OC)cc32)cc1` (stereo not given)?
LASV entry inh: -19%[46.1 µM]

What do the screens show for `Cc1ccc(-c2nnc(NCCCO)c3ccccc23)cc1`?
AMA1-RON2 inh: 3%; Shiga inhibitor: 18; CHX counter: -2

What do the screens show for `CN1CCC(=NNC(=O)c2cc(-c3ccc(Cl)cc3)n[nH]2)CC1`?
LASV entry inh: 5%; AMA1-RON2 inh: 55%; Shiga inhibitor: 13; MARV entry inh: 19%; CHX counter: 11

How did O=C(c1cc(-c2cccc(Cl)c2)on1)N1CCCC1 do in these assays?
LASV entry inh: inconclusive; AMA1-RON2 inh: 5%; Shiga inhibitor: 71*; MARV entry inh: -2%[46.1 µM]; CHX counter: 18*

How did COc1ccc(Nc2nc(C)c3ccccc3n2)cc1 do in these assays?
LASV entry inh: 21%; AMA1-RON2 inh: -11%; Shiga inhibitor: 135*; MARV entry inh: inconclusive; CHX counter: 27*

Results for COCCNC(=O)C1Cc2c(ccc3ccccc23)O1 (stereo not given) ?
LASV entry inh: 8%; AMA1-RON2 inh: 10%; Shiga inhibitor: 37; MARV entry inh: -13%[46.1 µM]; CHX counter: 15*

How did CCOc1ccc(/C=C2\CCc3ccccc3C2=O)cc1 do in these assays?
LASV entry inh: inconclusive; AMA1-RON2 inh: 16%; Shiga inhibitor: 71*; MARV entry inh: inconclusive; CHX counter: 30*

How did COC(=O)c1cnc2ccccc2n1 do in these assays?
LASV entry inh: -10%; AMA1-RON2 inh: 0%; Shiga inhibitor: 29; MARV entry inh: 22%; CHX counter: 16*

What do the screens show for `CC(c1ccccc1)N1CCn2c(nc3cc(NC(=O)c4cccs4)ccc32)C1` (stereo not given)?
LASV entry inh: -17%; AMA1-RON2 inh: 8%; Shiga inhibitor: 26; MARV entry inh: -30%; CHX counter: 21*

What do the screens show for `CCOC(=O)c1c(NC2OC(=O)c3c2ccc(OC)c3OC)sc(C(=O)OC(C)(C)C)c1C` (stereo not given)?
LASV entry inh: -7%; AMA1-RON2 inh: 8%; Shiga inhibitor: active; MARV entry inh: 14%; CHX counter: 31*

How did O=C(Nc1sc2c(c1CN1CCOCC1)CCC2)c1ccc(F)cc1 do in these assays?
LASV entry inh: 10%; AMA1-RON2 inh: -10%; Shiga inhibitor: 28; MARV entry inh: inconclusive; CHX counter: -2

How did O=C(c1ccco1)N1c2ccccc2Sc2ccccc21 do in these assays?
LASV entry inh: inconclusive; AMA1-RON2 inh: 4%; Shiga inhibitor: 13; MARV entry inh: 22µM*; CHX counter: 6

Results for CCOc1cc(-c2nnc(-c3ccco3)o2)cc(OCC)c1OCC ?
LASV entry inh: -19%; AMA1-RON2 inh: 4%; Shiga inhibitor: active; MARV entry inh: -28%; CHX counter: 22*

Results for COc1cccc(N2CCN(C(=O)CN3C(=O)NC(C)(c4ccc5ccccc5c4)C3=O)CC2)c1 (stereo not given) ?
LASV entry inh: inconclusive; AMA1-RON2 inh: -15%; MARV entry inh: inconclusive

Results for Cn1ccc2c(N3CCCC3)cc3c(c21)C1CCC3C1 (stereo not given) ?
AMA1-RON2 inh: -8%

What do the screens show for `Cc1sc(NC(=O)c2ccco2)c(CN2CCC(C)CC2)c1C`?
LASV entry inh: -25%; AMA1-RON2 inh: -7%; Shiga inhibitor: 0; MARV entry inh: inconclusive; CHX counter: 10

How did CCC(Sc1ncc(S(=O)(=O)c2ccc(Cl)cc2)c(=O)[nH]1)C(=O)Nc1ccc(OC)cc1 (stereo not given) do in these assays?
MARV entry inh: 4%[46.1 µM]

How did O=C(O/C(=C/c1ccccc1)C(F)(F)F)c1ccccc1 do in these assays?
LASV entry inh: 0%[46.1 µM]; AMA1-RON2 inh: 20%; MARV entry inh: inconclusive

What do the screens show for `COc1ccc(-c2cc(COc3ccccc3)on2)cc1`?
LASV entry inh: inconclusive; AMA1-RON2 inh: 52%; Shiga inhibitor: 67*; MARV entry inh: inconclusive; CHX counter: 49*

How did N#Cc1ccc(OCC(=O)NC2=NCCS2)cc1 do in these assays?
LASV entry inh: -17%; AMA1-RON2 inh: 5%; Shiga inhibitor: 51; MARV entry inh: inconclusive; CHX counter: 23

What do the screens show for `CC(=O)c1cccc(NC(=O)c2ccoc2C)c1`?
LASV entry inh: 20%[46.1 µM]; AMA1-RON2 inh: 16%; Shiga inhibitor: 25; MARV entry inh: inconclusive; CHX counter: 7

How did O=C(CC(Nc1ccccc1)c1ccc(F)cc1)c1ccccc1 (stereo not given) do in these assays?
LASV entry inh: -1%; AMA1-RON2 inh: -10%; Shiga inhibitor: 56*; MARV entry inh: -17%; CHX counter: 73*

What do the screens show for `COc1cccc(CCNc2ncnc3c2nnn3C)c1`?
LASV entry inh: -1%[46.1 µM]

What do the screens show for `CCOC(=O)CS(=O)(=O)c1nc(-c2ccccc2)cc(C(F)(F)F)n1`?
LASV entry inh: inconclusive; AMA1-RON2 inh: 6%; Shiga inhibitor: 31; MARV entry inh: inconclusive; CHX counter: -3

How did CCc1ccc(NC(=O)Cn2c(=O)n(CCCCC(=O)NCCc3ccccc3)c(=O)c3ccccc32)cc1 do in these assays?
LASV entry inh: 12%[46.1 µM]; MARV entry inh: -2%[46.1 µM]
